SMILES strings stand for the structures.

For orientation: inhibition means the drop in the measured response relative to a control, in per cent.

This experiment deals with Glucose transporter (Leishmania mexicana) (UniProt O61059). The experiment can be described thus: ST_JUDE_LEISH: Cytotoxicity at 2uM final concentration against transgenic Leishmania Mexicana promastigotes LmGT2 that are glucose transport deficient and complemented with the L. Mexicana glucose transporter 2. Activity is measured by DNA content using SYBR green in vitro. The experiment is classed as functional.
Take `CCOc1ccc(N2C(N)=NC(N)=NC2(C)C)cc1`: the inhibition worked out at 4.06%.

On to `Cc1nc(C)n(CC(=O)Nc2cccc(-c3cccc(-c4nc5cc(C(F)(F)F)ccc5[nH]4)c3)c2)n1`, for which the inhibition came out at 7.09%.

For `CN(C)CCCNc1ncnc2c1[nH]c1ccc(Br)cc12`, the inhibition is 1.04%. With `NS(=O)(=O)c1cccc(Nc2nc(N[C@@H]3CCNC3)nc3cc[nH]c(=O)c23)c1` the figure was -3%. For `N#Cc1ccc(-c2ccc(C(=O)Nc3ccc4c(c3)CCN(C3CCC3)CC4)nc2)cc1`, the inhibition was 2.04%. With `Cc1csc(-c2nonc2NC(=O)COc2ccccc2C(C)C)n1` the figure was 2.3%; with `CCO[C@H]1CN[C@H](C#Cc2cc3c(Nc4ccc(OCc5cccc(F)c5)c(Cl)c4)ncnc3s2)C1`, 3.03%; with `O=C(Cn1c(SCc2cccc(F)c2F)cc(=O)c2ccccc21)N(Cc1ccc(-c2ccc(C(F)(F)F)cc2)cc1)C1CCN(CCO)CC1`, -1.32%. `CN(C(=O)c1nn(-c2ccccn2)c2nccc(-c3cccs3)c12)C1CCCCC1`: the inhibition was found to be 3.33%. For the compound `CC(Nc1nc(Nc2ccc(F)cc2)nc(SCC(N)=O)n1)c1ccccc1` (stereo not given), the inhibition amounted to 0.81%. With `CC(C)c1sc(N2CCN(C)CC2)nc1C(=O)Nc1ccc(F)cc1C(F)(F)F` the figure was 2.97%; with `Cc1cnc(Nc2ccccc2)nc1N[C@@H](CCCN)C(=O)Nc1ccccc1`, -0.3%; with `CC(C)(C)NS(=O)(=O)c1cc(C(=O)N2CCC(CCN3CCC(O)(c4cccc(C(F)(F)F)c4)CC3)(c3cccc(F)c3)CC2)c(Cl)cc1F`, -0.37%. With `O=C(Nc1ccc(Cl)c(Cl)c1)N1CCC(NCc2cccc([N+](=O)[O-])c2)CC1` the figure was 3.26%; with `COc1cccc(C=NN=c2cc(C)[nH]c3ccccc23)c1`, 3.02%; with `COc1cc(C=NNc2cc(C)nc3c(OC)cccc23)cc(OC)c1OC`, 3.68%.

With `O=C(Nc1ccc(OC(F)(F)F)cc1)NC1CCN(c2ccnc3ccccc23)CC1`, the inhibition is -1.28%. With `COc1ccc2oc(=O)c(C#N)c(O)c2c1` the figure was 0.54%. With `CN1CCCC(CN2CCN(Cc3ccc(-c4ccc(-c5nc6ccccc6[nH]5)cc4)cc3)CC2)C1` (stereo not given) the figure was 7.8%; with `CC(O)C1CCCCN1C(=O)c1ccc(-c2ccc(-c3nc4ccccc4[nH]3)s2)cc1` (stereo not given), -1.69%; with `Fc1ccc(-c2cncc(-c3ccc(F)cc3)n2)cc1`, 8.06%. As for `CN1CCC(Oc2cc(CN3CC[C@H](NC(=O)c4ccc(Cl)c(Cl)c4)C3)ccc2I)C1` (stereo not given in full), the figure is 2.33%.

Consider `COc1ccc(COc2c(OC)cc(Cc3cnc(N)nc3N)cc2OC)cc1`, for which the inhibition amounted to 6.57%. As for `C=CCOC(=O)N1CCC(CNCc2cccc(-c3cccc(-c4nc5cccc(C)c5[nH]4)c3)c2)C1` (stereo not given), the inhibition was found to be 7.29%. With `Cc1cnc2ccc(NS(=O)(=O)c3ccc4c(Cl)cccc4c3)cc2c1N1CCNCC1` the figure was 1.37%. `O=C(NCc1ccco1)c1ccc(S(=O)(=O)c2ccc(Cl)cc2)cc1`: the inhibition came out at 0.06%. Turning to `O=C(/C=C/c1ccc(Cl)c(Cl)c1)NCCCCCN1CC[C@H](NC(=O)/C=C/c2ccccc2)C1`, the inhibition is -0.08%. With `Cc1ccc(Nc2nccc(NCC(O)c3cccc(C)c3)n2)cc1` (stereo not given) the figure was 3.22%; with `Cc1cccc2nc(-c3cccc(-c4ccc(C(=O)NCc5nccn5C)cc4)c3)[nH]c12`, 1.69%. As for `CN(Cc1ccccc1)C(=O)CCNS(=O)(=O)c1cc(Br)cnc1N`, the figure is 6.07%; as for `COc1ccccc1C1CCN(C2CCC(NC(=O)/C=C/c3ccc(C(F)(F)F)cc3)CC2)CC1` (stereo not given), 2.85%; as for `CC(C)NCc1ccc(-c2cccc(-c3nc4ccccc4[nH]3)c2)cc1`, 10.3%. As for `CN1CCC(NCc2ccc(-c3ccc(S(=O)(=O)NC4CCC4)s3)cc2)CC1`, the figure is 0.74%. With `OC1=C2C(=Nc3ccccc3SC2c2ccccc2)c2ccccc21` (stereo not given), the inhibition turned out to be 1.01%. As for `COc1cc2nc(N3CC(C)N(C(=O)Cc4ccc(-c5ccccc5)cc4)C(C)C3)nc(N)c2cc1OC` (stereo not given), the figure is 3.8%. As for `COc1cc2s/c(=N\C(=O)c3cccc([N+](=O)[O-])c3)n(C)c2cc1OC`, the figure is 6.9%; as for `Cc1cc(-c2cnc(N)c(-c3ccc(N4CCN(C)CC4)nc3)c2)cc(C)c1O`, 0.74%. `O=C(Nc1ccccc1)N(Cc1ccc(-c2cccc(CNC3CCCC3)c2)cc1)C1CCN(Cc2ccccc2)CC1`: the inhibition is 1.42%. As for `COc1ccc(C2C(C(=O)Nc3ccc(C)cc3Br)c3ccccc3C(=O)N2C)cc1` (stereo not given), the figure is 0.83%. With `CC(C)c1ccc(CN2CCCCC(NC(=O)c3cc(-c4ccccc4F)cs3)C2)cc1` (stereo not given) the figure was 11.2%.

These data come from ChEMBL document CHEMBL3433997, “St. Jude Leishmania screening dataset” (2016).
